Pf growth 96h – P. falciparum growth inhibition at 96 hour, primary screen for plastid delayed-death inhibitors; P. falciparum luciferase reporter growth, 96 h; Potency, µM (highest dose often 28.7 µM), for the others: top-dose activity change, negative = inhibition, hits mostly inhibitors; AID 504834; actives 6.9% (n = 320,000); further: potency means the concentration at half of the fitted maximal effect; on the % scale 0 is the no-effect control and ±100 the full control effect
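Infected RBCs, 2% Hct / 0.05% parasitemia final; luciferase-reporter P. falciparum; cpd 96 h, 37 C, 5% CO2; luciferase detection reagent; luminescence.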
Cycloheximide cs – affects cycloheximide protein synthesis inhibition readout, counter-screen | cell reporter, cycloheximide protein synthesis inhibition counterscreen | max response, % | actives 12% (n = 300,000); in the data active means max response mostly above about 13%, no sharp cut-off; inactive means mostly below about 14%; further: read at 38.3 µM for the half of the compounds with a filed dose; 0% is about no effect
Marburg entry inh – inhibitors of Marburg virus binding or cell entry. Marburg virus pseudotyped entry inhibition, cell reporter. Potency, µM (titrated, usually from 37.8 µM), without a hit: top-dose activity change, negative = inhibition, usual class: inhibitors. actives 1.8% (n = 300,000). AID 540276; calls by dose curve; tested in HEK293 cells; further: potency means the concentration at half of the fitted maximal effect; on the % scale 0 is the no-effect control and ±100 the full control effect
LASV entry inh – inhibitors of Lassa virus binding or cell entry; Lassa virus pseudotype entry inhibition, cell reporter; AID 540256; actives 1.2% (n = 300,000); Potency, µM (highest dose often 37.9 µM), inactives show top-dose activity change, negative = inhibition, usual class: inhibitors; calls by dose curve; tested in HEK293 cells; further: potency means the concentration at half of the fitted maximal effect; on the % scale 0 is the no-effect control and ±100 the full control effect; nearly all actives have a fitted effect of over 50% in size
Pf growth 48h – inhibits P. falciparum growth in the first generation, 48 h | Potency, µM (series often up to 28.7 µM), for inactives: at the top dose activity change, negative = inhibition, hits mostly inhibitors | P. falciparum luciferase growth in erythrocytes, 48 h | actives 5.9% (n = 310,000); further: potency means the concentration at half of the fitted maximal effect; on the % scale 0 is the no-effect control and ±100 the full control effect
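First compound was added to culture medium, then infected red cells at 0.1% parasitemia and 2% hematocrit (final). After incubation at 37 C under 5% CO2, luciferase detection reagent was dispensed and light output recorded.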
Shiga toxin inh – blocks Shiga toxin action in Vero cells | Vero cells, Shiga toxin protein synthesis inhibition reporter | inhibition, % at 38.7 µM | actives 9.2% (n = 290,000) | AID 2315; in the data active means inhibition mostly above about 28%, no sharp cut-off; inactive means mostly below about 43%; further: 0% is about no effect
Numbers without * were called inactive; [ ] = another dose, or the depositor's remark. This is a sample that favours compounds with a hit; in the whole collection about 19% have one here. Unless noted, the call rests on the fitted dose curve; in most records, active means well fitted inhibition curve with a large enough effect; inconclusive means small, poorly fitted or top-dose-only effect, or another doubt; inactive means no such curve, though single readings can be large or run the other way.

What do the screens show for `O=C(CCc1nc(-c2ccccc2F)no1)NC1CCCCC1`?
Cycloheximide cs: 8.6*; Marburg entry inh: -4.5%; LASV entry inh: 11.4%; Pf growth 48h: 0.2%; Shiga toxin inh: 9.1

How did O=C(CS(=O)(=O)c1ccccc1)N(CCCN1CCOCC1)c1nc2c(F)cccc2s1 do in these assays?
Pf growth 96h: -8.9%; Marburg entry inh: inconclusive; LASV entry inh: 7.9%; Pf growth 48h: -27.6%

How did Cc1ccc(C(=O)n2nc(-c3ccccc3)nc2NCc2ccco2)cc1 do in these assays?
Pf growth 96h: 149.5%; Cycloheximide cs: 18.6*; Marburg entry inh: -0.4%; LASV entry inh: 8.4%; Pf growth 48h: 5.7%; Shiga toxin inh: 20.6

What do the screens show for `CCOC(=O)c1c(C)oc2nc(C)nc(N3CCN(c4ccccc4)CC3)c12`?
LASV entry inh: -11.7%[46.1 µM]

Results for CC(C)(C)c1ccc(C(=O)N2CCN(C(=O)C3CCCCC3)CC2)cc1 ?
Pf growth 96h: 10.4µM*; Cycloheximide cs: -3.7; Marburg entry inh: 9.9%; LASV entry inh: inconclusive; Pf growth 48h: inconclusive; Shiga toxin inh: -10.4

Results for Cc1cc(C)c(NC(=O)CN2C(=O)NC3(CCCCC3)C2=O)c(Cl)c1 ?
Pf growth 96h: 13.1µM*; Cycloheximide cs: -3.4; Marburg entry inh: -20.8%; LASV entry inh: -4.9%; Pf growth 48h: 0.0%; Shiga toxin inh: 19.7

What do the screens show for `CN(C)c1ccc(CN(C(=O)COc2ccccc2)C2CCS(=O)(=O)C2)cc1` (stereo not given)?
Cycloheximide cs: 14.7; Marburg entry inh: 7.0%; LASV entry inh: -9.5%; Pf growth 48h: -3.4%; Shiga toxin inh: 17.3

How did O=C(NC1CCCCC1)c1cc2nc3c(c(C(F)(F)F)n2n1)CCCC3 do in these assays?
Pf growth 96h: -19.3%[5.75 µM]; Cycloheximide cs: 45.5*; Marburg entry inh: inconclusive; LASV entry inh: -13.5%; Pf growth 48h: -66.3%; Shiga toxin inh: 79.5*

What do the screens show for `CCC(C)Nc1cc(C)c(C#N)c2nc3ccccc3n12` (stereo not given)?
Pf growth 96h: -0.8%; Cycloheximide cs: -6.7; Marburg entry inh: inconclusive; LASV entry inh: 21.4%[46.1 µM]; Pf growth 48h: -6.2%[0.00184 µM]; Shiga toxin inh: -1.9

How did NC(=O)C1CCN(C(=O)COCc2cc(-c3ccc4c(c3)OCO4)on2)CC1 do in these assays?
Pf growth 96h: 10.0%; Cycloheximide cs: 16.8; Pf growth 48h: 38.5%; Shiga toxin inh: 9.8

How did O=C(NCCCN1CCOCC1)C1CCN(S(=O)(=O)c2c(Cl)cccc2Cl)CC1 do in these assays?
Pf growth 96h: inconclusive; Cycloheximide cs: 1.0; Marburg entry inh: 13.7%[46.1 µM]; LASV entry inh: -2.0%[46.1 µM]; Pf growth 48h: 17.0%; Shiga toxin inh: -5.1

What do the screens show for `Cc1ccc(S(=O)(=O)CCc2nc3ccccc3s2)cc1C`?
Pf growth 96h: -23.1%; Cycloheximide cs: 13.3*; Marburg entry inh: 2.5%; LASV entry inh: -24.0%; Shiga toxin inh: 25.4

What do the screens show for `Cn1nnnc1SCc1nc2ccccc2[nH]1`?
Pf growth 96h: 128.1%; Cycloheximide cs: 33.7*; Marburg entry inh: inconclusive; LASV entry inh: 15.5%; Pf growth 48h: 29.3%; Shiga toxin inh: 62.3

How did Cc1nnc(C)n1/N=C/c1cccs1 do in these assays?
Pf growth 96h: 24.6%; Cycloheximide cs: -3.1; Marburg entry inh: 15.3%; LASV entry inh: -4.0%; Pf growth 48h: 39.5%; Shiga toxin inh: -16.6

What do the screens show for `CCCn1cc(SCC(=O)NCc2ccco2)c2ccccc21`?
Pf growth 96h: 6.57µM*; Cycloheximide cs: 8.7; Marburg entry inh: 0.4%; LASV entry inh: 1.4%; Pf growth 48h: 2.08µM*; Shiga toxin inh: 15.6

Results for O=C(CNC(=O)[C@@H]1Cc2ccccc2CN1)NC1CCCC1 ?
Pf growth 96h: inconclusive; Cycloheximide cs: 24.3*; Pf growth 48h: inconclusive; Shiga toxin inh: 53.0

Results for O=S(=O)(NCc1ccco1)c1ccc2c(c1)Cc1ccccc1-2 ?
Pf growth 96h: 63.3%; Cycloheximide cs: 48.0*; Marburg entry inh: 2.9%; LASV entry inh: -7.1%; Pf growth 48h: inconclusive; Shiga toxin inh: 40.6*

Results for Cc1nn(-c2ccc(N3CCCC3)nn2)c(C)c1CCC(=O)Nc1ccccc1 ?
LASV entry inh: 9.7%[46.1 µM]

What do the screens show for `Cc1cccn2c(=O)cc(CSc3nnc(NC(=O)COc4ccc(F)cc4)s3)nc12`?
LASV entry inh: 14.1%[46.1 µM]

Results for CCOc1cccc(C(=O)NC2=NCCS2)c1 ?
Pf growth 96h: inconclusive; Cycloheximide cs: 39.5*; Marburg entry inh: inconclusive; LASV entry inh: inconclusive; Pf growth 48h: 164.3%; Shiga toxin inh: 72.2*

How did COCCN(Cc1cn(C)nc1-c1ccccc1F)C(C)C do in these assays?
Pf growth 96h: 9.28µM*; Cycloheximide cs: -2.4; Marburg entry inh: -16.1%[46.1 µM]; LASV entry inh: 7.9%[46.1 µM]; Pf growth 48h: 60.2%; Shiga toxin inh: -8.9

How did CC1CCCCC1NS(=O)(=O)c1ccc(S(=O)(=O)NCc2ccncc2)cc1 (stereo not given) do in these assays?
Pf growth 96h: inconclusive; Cycloheximide cs: 5.8; Marburg entry inh: inconclusive; LASV entry inh: inconclusive; Pf growth 48h: 14.7µM*; Shiga toxin inh: -6.3

What do the screens show for `CCN1CCN(C(=O)C2c3cc(OC)c(OC)cc3C(=O)N3CCc4ccccc4C23)CC1` (stereo not given)?
Pf growth 96h: -16.3%; Cycloheximide cs: -3.1; Marburg entry inh: -11.0%; LASV entry inh: -0.8%; Pf growth 48h: -14.0%; Shiga toxin inh: -2.3

How did CC(C)n1ncc2c(C(=O)Nc3cccc(C#N)c3)cc(C3CC3)nc21 do in these assays?
Pf growth 96h: 5.22µM*; Pf growth 48h: 6.57µM*

What do the screens show for `O=C(N/N=C/c1ccc(N2CCCC2)c([N+](=O)[O-])c1)c1cccnc1`?
Pf growth 96h: inconclusive; Cycloheximide cs: 5.3; Marburg entry inh: 9.2%[46.1 µM]; Pf growth 48h: -0.2%; Shiga toxin inh: 26.2

What do the screens show for `COc1ccc(CN(CC(=O)NC2CCCCC2)C(=O)CCC(=O)Nc2nccs2)cc1`?
Pf growth 96h: inconclusive; Cycloheximide cs: 8.9; Marburg entry inh: -29.3%[46.1 µM]; LASV entry inh: inconclusive; Pf growth 48h: inconclusive; Shiga toxin inh: 4.9

What do the screens show for `Cc1cc(C)cc(NC(=O)/C=C/c2ccc([N+](=O)[O-])s2)c1`?
Pf growth 96h: inconclusive; Cycloheximide cs: -7.3; Marburg entry inh: -20.0%; LASV entry inh: -16.4%; Pf growth 48h: inconclusive; Shiga toxin inh: -10.2

How did CCCS(=O)(=O)c1nc(S(=O)(=O)c2ccc(C)cc2)c(NCCCOC(C)C)s1 do in these assays?
Marburg entry inh: 14.7%[46.1 µM]; LASV entry inh: inconclusive

Results for COC(=O)c1cc(OC)c(OC)cc1NC(=O)c1ccc(C)cc1 ?
Pf growth 96h: -20.8%; Cycloheximide cs: -1.0; Marburg entry inh: 15.7%; LASV entry inh: -3.0%; Shiga toxin inh: -11.4
